# Screening results from PubChem BioAssay.
# Hits are enriched below; roughly 4.1% of the tested compounds scored in any of these assays.
# DAX1 inh-1: inhibitors of DAX1 repression of SF-1 activated StAR promoter | inhibition, % at 6.8 µM | HEK293T StAR-luciferase reporter, SF-1/DAX-1 repression relief | AID 652010 | hit rate 1.1% among 370,000;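 active = inhibition above the mean over all tested compounds plus 3 SD, cut at about 3.6% in these data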;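 note: 0% = DAX-1 cells with DMSO and 100% = cells lacking DAX-1 with DMSO; higher inhibition means more luminescence from relief of DAX-1 repression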
# hcDAF12 agonist: H. contortus DAF-12 activation, primary screen. activation, % at 6.8 µM. hit rate 1.4% among 370,000. HEK293 hcDAF-12 lit1-tk-luc reporter, luminescence; 0% DMSO, 100% Δ7-dafachronic acid;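 active = activation above the mean of all tested compounds plus 3 SD, cut at about 5.5% in these data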;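 note: 100% = response to 3 µM Δ7-dafachronic acid high control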
# DAX1 inh-2: inhibits human nuclear receptor DAX1; P51843; HEK293 Gal4-DAX1 luciferase reporter, luminescence; inhibition, % at 6.75 µM; hit rate 0.99% among 340,000;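 active = inhibition above the mean over all tested compounds plus 3 SD, cut at about 4.2% in these data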;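 note: 0% = DAX1-transfected cells with DMSO and 100% = empty-vector control cells with DMSO; inhibition shows as a rise in luminescence from relieved DAX1 repression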
# Target sequence (P51843 207-470 limits assumed): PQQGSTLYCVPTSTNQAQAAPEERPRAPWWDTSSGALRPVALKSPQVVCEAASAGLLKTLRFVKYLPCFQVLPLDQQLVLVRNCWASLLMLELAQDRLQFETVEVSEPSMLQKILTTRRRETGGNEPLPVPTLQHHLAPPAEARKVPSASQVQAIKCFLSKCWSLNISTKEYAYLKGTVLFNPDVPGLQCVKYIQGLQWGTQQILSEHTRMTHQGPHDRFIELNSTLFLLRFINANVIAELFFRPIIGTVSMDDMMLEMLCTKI
# hgDAF12 agonist: hgDAF-12 agonism, primary luciferase screen | HEK293 GAL4-hgDAF12 UAS-luciferase reporter, agonist luminescence; normalized to butyrate control | activation, % at 6.8 µM | hit rate 1.8% among 370,000 | AID 687014;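 active = activation above a cutoff set at the mean of all screened compounds plus 3 SD, cut at about 10% in these data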;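 note: 0% = DMSO wells and 100% = sodium butyrate wells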
# ssDAF12 agonist: S. stercoralis DAF-12 activation, primary screen; HEK293 ssDAF-12/GRIP1 lit1-tk-luc reporter, luminescence; % of 3 µM dafachronic acid response; activation, % at 6.8 µM; hit rate 1% among 370,000;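 active = activation above the mean over all tested compounds plus 3 SD, cut at about 0.9% in these data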;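 note: 0% = DMSO-only wells and 100% = 3 µM delta7-dafachronic acid wells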
# hgDAF12 conf: hgDAF-12 agonism, confirmation assay; shares compounds with hgDAF12 agonist; HEK293 GAL4-hgDAF12 luciferase reporter, agonist mode; percent of butyrate response; activation, % at 6.8 µM; hit rate 80% among 3,300; AID 743050;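 active = mean activation over triplicate wells above the hit cutoff derived from the earlier primary screen, cut at about 11% in these data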;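 note: 0% = DMSO low control and 100% = 2 mM sodium butyrate high control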
# LXRb DAF12 ctr: activates human LXR-beta, counter-screen for DAF-12 agonists; shares compounds with hgDAF12 agonist; HEK293 Gal4-LXR luciferase reporter, 24 h; activation, % at 6.8 µM; 3,300 tested, under 10 active; AID 743051;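 active = mean activation of the triplicate above a set limit carried over from the primary screen, none filed active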
# Numbers without * were called inactive; · = no result given.
SMILES,DAX1 inh-1,hcDAF12 agonist,DAX1 inh-2,hgDAF12 agonist,ssDAF12 agonist,hgDAF12 conf,LXRb DAF12 ctr
c1ccc(CSc2ccc(-c3ccccn3)nn2)nc1,3,3,1,16*,0,10,1
O=C1CSc2ccc(C(=O)N3CCCC(C(=O)N4CCCC4)C3)cc2N1 (stereo unspecified),0,-1,·,1,-1,·,·
O=C(OC12CCCN(C1)/C(=C/c1ccc(Cl)cc1)C2)C1CCCCC1 (stereo unspecified),1,1,·,-1,-1,·,·
O=C(Nc1nc2ccccc2[nH]1)c1cccc([N+](=O)[O-])c1,1,2,1,16*,0,14*,1
O=C(CN1CCN(c2nc(-c3ccccc3)cs2)CC1)Nc1ccc(Cl)c(Cl)c1,0,0,·,1,-1,·,·
COC(=O)N[C@H]1CC=C[C@@H]1Cc1cccc(Oc2ccccc2)c1,0,0,·,-1,-1,·,·
CCCCNc1ncnc2c1cnn2-c1ccccc1,0,3,-1,20*,0,17*,1
CC(C)C(N)c1csc(Nc2nncc3ccccc23)n1 (stereo unspecified),3,2,·,14*,-1,8,0
CSc1ccccc1C(=O)Nc1nc2ccccc2c(=O)[nH]1,0,0,1,4,-1,·,·
Cc1ccc2nc(-c3cccc(Cl)c3)c(Cc3ccsc3)n2c1,2,2,·,16*,1,8,0
COCCCn1cc(CN2CC=CS2(=O)=O)nn1,0,-3,·,-1,0,·,·
O=C(NCc1ccccc1)[C@@H]1CCCN1C(=O)[C@H]1CCCN1C(=O)c1ccc(Cl)cc1,-1,-1,·,-1,-1,·,·
COC(=O)C1CN(Cc2cn(Cc3ccc(Cl)cc3)nn2)CCS(=O)(=O)N1Cc1ccc(C)cc1 (stereo unspecified),-2,-4,·,-4,-2,·,·
O=C(N/N=C/c1c[nH]c2ccccc12)c1ccccc1Cl,0,5,1,5,0,·,·
O=C(N=C1N=C2C=CC(Br)=CN2Cc2ccccc21)c1ccc([N+](=O)[O-])cc1[N+](=O)[O-],1,5,1,14*,1.1*,14*,1
O=c1[nH]c(Cc2ccccc2)nc2c1oc1ccccc12,0,-1,0,-2,-2,·,·
C(=C\c1nnc2c3ccccc3ncn12)/c1ccccc1,1,6.1*,-2,15*,2.5*,18*,1
NC(=O)c1ncn2c(=O)n(CCCl)nnc12,-1,-3,·,-1,-2,·,·
CCCNC(=O)c1oc2ccc3c(c2c1C)C(=O)CC(C)(C)O3,3,3,0,16*,0,13*,1
O=C(Nc1ccc(NC(=O)c2ccccc2F)cn1)c1ccco1,1,3,-3,14*,0,10,1
CCCSc1nsc(NC(=O)CCC)n1,3,4,1,19*,0,15*,1
Cc1ccccc1Nc1nnc(SCC2CCCCO2)s1 (stereo unspecified),4.2*,2,1,15*,0,17*,1
CCCn1c(C)cc(C(=O)COc2ncnc3sccc23)c1C,2,3,1,14*,-1,13*,0
COc1ccc(C2NN=C(c3ccc(C)cc3)S2)cc1OC (stereo unspecified),3,3,4,18*,0,18*,1
O=S1(=O)C=CCN1Cc1cn(Cc2ccc(F)cc2)nn1,1,-2,·,3,-1,·,·
Cc1ccc(NC(CC(=O)c2ccccc2)C(=O)O)cc1Cl (stereo unspecified),4.2*,5.6*,5.4*,16*,0,27*,1
Cc1ccc(/C=N/NC(=O)c2ccoc2C)o1,2,5,1,14*,0,4,0
Cc1nc2ccc(Br)cc2c2c1CC(CBr)O2 (stereo unspecified),0,1,-1,-1,0,·,·
CC(=O)c1ccc(N=Nc2ccc(N(C)C)cc2)cc1,3,5,3,13*,1.0*,12*,1
